From the supplement of paper PMC10849652
Targets with a hit are over-represented here; the source holds about 7,900 in all. About 0.6% of all pairs of compound and target were hits.

Compound: c1cn2cc(-c3ccc4cn[nH]c4c3)nc(Nc3ccc(N4CCOCC4)cc3)c2n1 [entospletinib]
Assay: log2 fold change, soluble protein after heating vs DMSO (PISA); higher = thermal stabilisation; K562 cells, 10 uM, 30 min; active = over 0.2 and 3.5 SD of the protein, either way, in both replicates (recomputed)
Procedure, shortened: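 K562 cells at 2×10^6 cells/mL were treated for 30 min with 10 μM compound, and aliquots were heated for 3 min over 48°C-58°C before pooling. Extraction used PBS with 0.5% NP-40 at 4°C, and soluble protein was the supernatant after 21,000xg for 90 min, measured by TMTpro 16plex LC-MS/MS with channel sums equalised. Thermal stability values, relative to control samples and from duplicates, are log2 fold changes.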

Sequence of UniProt Q96GG9 (Q96GG9 whole entry, looked up): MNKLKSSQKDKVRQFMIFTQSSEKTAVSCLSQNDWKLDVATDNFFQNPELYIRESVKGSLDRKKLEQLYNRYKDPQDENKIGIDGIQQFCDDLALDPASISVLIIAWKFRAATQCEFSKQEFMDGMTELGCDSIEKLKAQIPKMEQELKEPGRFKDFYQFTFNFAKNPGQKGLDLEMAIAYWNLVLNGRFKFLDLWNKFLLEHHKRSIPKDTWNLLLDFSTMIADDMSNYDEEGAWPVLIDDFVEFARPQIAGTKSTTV
Sequence of UniProt Q96A65 (Q96A65 whole entry, looked up): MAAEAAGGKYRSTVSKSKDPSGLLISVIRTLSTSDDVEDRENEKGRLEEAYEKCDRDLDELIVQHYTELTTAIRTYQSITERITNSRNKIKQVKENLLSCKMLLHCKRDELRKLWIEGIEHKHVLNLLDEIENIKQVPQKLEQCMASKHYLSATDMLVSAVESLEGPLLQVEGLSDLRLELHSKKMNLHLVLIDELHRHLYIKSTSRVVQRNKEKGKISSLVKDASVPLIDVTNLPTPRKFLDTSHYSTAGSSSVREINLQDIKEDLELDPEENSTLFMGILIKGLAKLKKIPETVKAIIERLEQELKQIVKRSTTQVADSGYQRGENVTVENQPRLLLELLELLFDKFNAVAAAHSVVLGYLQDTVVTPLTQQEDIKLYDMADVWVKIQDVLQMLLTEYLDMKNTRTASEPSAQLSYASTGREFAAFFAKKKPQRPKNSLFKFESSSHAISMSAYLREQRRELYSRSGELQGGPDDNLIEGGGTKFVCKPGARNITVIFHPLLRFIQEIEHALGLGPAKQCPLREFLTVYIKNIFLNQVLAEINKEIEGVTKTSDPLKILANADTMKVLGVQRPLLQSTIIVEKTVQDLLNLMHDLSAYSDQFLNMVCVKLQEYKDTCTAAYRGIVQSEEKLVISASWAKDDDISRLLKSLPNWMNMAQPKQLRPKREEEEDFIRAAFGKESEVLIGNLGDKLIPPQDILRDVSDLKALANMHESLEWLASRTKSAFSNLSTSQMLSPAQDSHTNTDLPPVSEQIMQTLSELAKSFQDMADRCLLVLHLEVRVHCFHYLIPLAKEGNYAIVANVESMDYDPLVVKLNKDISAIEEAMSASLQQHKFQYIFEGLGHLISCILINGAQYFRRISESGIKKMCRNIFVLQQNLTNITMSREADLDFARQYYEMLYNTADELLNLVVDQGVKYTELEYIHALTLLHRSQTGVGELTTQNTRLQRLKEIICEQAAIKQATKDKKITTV
Sequence of UniProt Q16531 (Q16531 whole entry, looked up): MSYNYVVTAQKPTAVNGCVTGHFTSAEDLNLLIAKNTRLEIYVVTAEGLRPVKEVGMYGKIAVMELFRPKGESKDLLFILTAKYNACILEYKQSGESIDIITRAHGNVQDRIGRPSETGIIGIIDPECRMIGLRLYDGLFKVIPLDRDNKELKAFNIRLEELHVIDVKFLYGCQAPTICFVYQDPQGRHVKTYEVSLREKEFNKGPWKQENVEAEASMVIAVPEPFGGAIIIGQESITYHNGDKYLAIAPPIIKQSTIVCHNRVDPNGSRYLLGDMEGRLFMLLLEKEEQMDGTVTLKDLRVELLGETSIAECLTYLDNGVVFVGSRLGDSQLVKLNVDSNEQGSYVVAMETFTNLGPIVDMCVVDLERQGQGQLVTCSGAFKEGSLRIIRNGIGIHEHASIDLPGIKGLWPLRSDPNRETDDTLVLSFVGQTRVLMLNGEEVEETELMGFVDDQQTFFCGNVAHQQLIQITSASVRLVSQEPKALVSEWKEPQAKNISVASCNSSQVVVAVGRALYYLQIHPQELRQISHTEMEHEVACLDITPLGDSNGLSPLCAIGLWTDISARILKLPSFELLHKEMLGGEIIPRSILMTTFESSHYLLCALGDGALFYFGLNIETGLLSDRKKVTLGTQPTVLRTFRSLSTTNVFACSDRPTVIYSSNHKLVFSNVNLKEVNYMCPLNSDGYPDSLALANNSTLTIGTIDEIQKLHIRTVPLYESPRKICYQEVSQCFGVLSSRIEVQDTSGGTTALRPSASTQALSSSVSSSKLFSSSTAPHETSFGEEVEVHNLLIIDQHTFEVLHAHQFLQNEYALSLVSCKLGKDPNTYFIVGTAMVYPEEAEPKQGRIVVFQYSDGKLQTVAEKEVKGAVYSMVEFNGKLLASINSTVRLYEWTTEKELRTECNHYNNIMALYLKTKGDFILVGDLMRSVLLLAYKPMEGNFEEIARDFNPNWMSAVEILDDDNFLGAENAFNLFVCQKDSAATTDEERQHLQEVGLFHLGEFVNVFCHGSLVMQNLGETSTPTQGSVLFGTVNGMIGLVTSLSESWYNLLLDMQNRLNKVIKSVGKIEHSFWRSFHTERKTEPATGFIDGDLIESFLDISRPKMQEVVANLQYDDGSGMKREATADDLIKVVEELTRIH
Sequence of UniProt O60888 (O60888 whole entry, looked up): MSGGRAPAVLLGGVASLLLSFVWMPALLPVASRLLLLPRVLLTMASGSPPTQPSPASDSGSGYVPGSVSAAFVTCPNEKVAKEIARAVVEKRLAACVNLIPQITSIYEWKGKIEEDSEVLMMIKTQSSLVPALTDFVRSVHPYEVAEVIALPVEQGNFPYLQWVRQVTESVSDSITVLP
Sequence of UniProt Q9HBU6 (Q9HBU6 whole entry, looked up): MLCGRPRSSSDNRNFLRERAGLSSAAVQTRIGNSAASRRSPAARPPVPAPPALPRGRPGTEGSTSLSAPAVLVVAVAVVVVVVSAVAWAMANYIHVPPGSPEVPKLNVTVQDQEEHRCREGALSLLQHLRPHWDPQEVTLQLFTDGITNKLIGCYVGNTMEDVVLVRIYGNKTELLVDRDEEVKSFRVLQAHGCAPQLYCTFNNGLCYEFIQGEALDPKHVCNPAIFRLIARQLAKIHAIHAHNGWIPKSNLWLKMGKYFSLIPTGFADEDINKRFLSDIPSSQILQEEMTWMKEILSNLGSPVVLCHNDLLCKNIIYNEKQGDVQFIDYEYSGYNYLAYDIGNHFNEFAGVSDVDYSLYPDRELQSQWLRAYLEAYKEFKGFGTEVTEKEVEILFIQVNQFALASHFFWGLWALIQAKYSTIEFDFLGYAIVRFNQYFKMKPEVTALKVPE
Sequence of UniProt Q9NWS6 (Q9NWS6 whole entry, looked up): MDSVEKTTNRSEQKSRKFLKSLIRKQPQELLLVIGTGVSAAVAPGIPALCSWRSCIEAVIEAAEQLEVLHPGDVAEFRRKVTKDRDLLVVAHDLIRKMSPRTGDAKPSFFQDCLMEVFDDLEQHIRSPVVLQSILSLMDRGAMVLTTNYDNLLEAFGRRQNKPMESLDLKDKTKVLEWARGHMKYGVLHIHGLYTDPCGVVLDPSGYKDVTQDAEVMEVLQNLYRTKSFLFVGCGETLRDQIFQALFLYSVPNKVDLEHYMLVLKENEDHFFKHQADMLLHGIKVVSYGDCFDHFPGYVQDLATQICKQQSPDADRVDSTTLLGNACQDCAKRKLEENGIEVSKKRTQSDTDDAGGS
Sequence of UniProt O75477 (O75477 whole entry, looked up): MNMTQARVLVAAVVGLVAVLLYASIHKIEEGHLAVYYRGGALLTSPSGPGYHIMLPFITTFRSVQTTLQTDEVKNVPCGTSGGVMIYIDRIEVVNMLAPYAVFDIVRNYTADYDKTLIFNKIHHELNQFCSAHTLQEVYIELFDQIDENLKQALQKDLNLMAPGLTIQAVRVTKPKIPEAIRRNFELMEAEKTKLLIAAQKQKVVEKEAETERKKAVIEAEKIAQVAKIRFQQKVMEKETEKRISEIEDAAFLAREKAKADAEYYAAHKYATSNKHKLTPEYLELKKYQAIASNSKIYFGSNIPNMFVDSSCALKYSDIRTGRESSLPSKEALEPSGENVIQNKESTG
Sequence of UniProt Q7L576 (Q7L576 whole entry, looked up): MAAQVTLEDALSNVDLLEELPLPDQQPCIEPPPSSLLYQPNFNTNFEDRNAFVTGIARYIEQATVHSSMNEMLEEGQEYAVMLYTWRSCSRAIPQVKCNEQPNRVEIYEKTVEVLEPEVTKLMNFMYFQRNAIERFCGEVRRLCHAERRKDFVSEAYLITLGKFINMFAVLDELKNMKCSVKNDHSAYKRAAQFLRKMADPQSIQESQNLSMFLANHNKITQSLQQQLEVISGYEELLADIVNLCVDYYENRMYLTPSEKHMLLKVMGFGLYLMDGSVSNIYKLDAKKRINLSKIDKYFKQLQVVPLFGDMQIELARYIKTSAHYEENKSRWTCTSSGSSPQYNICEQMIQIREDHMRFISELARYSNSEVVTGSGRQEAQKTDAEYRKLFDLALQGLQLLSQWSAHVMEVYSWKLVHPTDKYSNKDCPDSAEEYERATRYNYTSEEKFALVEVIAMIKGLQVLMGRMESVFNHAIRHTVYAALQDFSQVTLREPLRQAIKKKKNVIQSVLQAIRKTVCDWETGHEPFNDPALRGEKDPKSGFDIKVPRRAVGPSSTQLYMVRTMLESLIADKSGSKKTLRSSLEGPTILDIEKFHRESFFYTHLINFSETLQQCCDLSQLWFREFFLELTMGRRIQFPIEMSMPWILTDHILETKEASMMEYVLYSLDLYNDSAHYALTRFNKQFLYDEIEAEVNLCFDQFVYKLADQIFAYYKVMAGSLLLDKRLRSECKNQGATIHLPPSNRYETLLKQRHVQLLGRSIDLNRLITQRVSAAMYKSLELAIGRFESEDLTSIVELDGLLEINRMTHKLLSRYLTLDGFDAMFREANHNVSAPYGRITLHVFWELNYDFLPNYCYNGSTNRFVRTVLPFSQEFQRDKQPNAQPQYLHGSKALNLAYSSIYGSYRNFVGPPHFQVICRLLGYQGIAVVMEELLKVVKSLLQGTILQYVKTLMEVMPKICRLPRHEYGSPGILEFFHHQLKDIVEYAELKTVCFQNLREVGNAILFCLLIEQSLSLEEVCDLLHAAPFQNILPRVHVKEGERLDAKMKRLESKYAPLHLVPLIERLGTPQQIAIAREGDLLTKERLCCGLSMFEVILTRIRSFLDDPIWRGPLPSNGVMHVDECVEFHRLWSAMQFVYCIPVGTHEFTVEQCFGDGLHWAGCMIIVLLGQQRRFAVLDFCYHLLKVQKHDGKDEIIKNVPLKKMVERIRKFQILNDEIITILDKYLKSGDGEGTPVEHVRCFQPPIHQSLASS

log2 fold change, inactive:
DCUN1D1 (UniProt Q96GG9) -0.023
DBR1 (UniProt Q9UK59) 0
DYNC1I2 isoform 5 (UniProt Q13409) 0.038
DENND10 (UniProt Q8TCE6) -0.006
CYFIP1 (UniProt Q7L576) -0.018
EEF1B2 (UniProt P24534) 0.038
EFCAB14 (UniProt O75071) 0.001
DTWD2 (UniProt Q8NBA8) 0.127
ERLIN1 (UniProt O75477) -0.049
CUTA isoform 2 (UniProt O60888) -0.027
DHCR24 (UniProt Q15392) -0.016
DCAF12 (UniProt Q5T6F0) 0.025
EIF3J (UniProt O75822) -0.005
DCAF6 isoform 3 (UniProt Q58WW2) -0.008
DCAF16 (UniProt Q9NXF7) 0
ETNK1 (UniProt Q9HBU6) -0.008
EXOC4 (UniProt Q96A65) -0.067
CTNNBL1 (UniProt Q8WYA6) 0.069
FAM118A (UniProt Q9NWS6) 0.248
DDB1 (UniProt Q16531) 0.001
FAM122A (UniProt Q96E09) -0.012
DHFR (UniProt P00374) 0.013
ERCC2 (UniProt P18074) 0.154
